The nature of assay [1]: qHTS assay to test for compound auto fluorescence at 535 nm (green) in HEK293 cells (AID 720680). For orientation: In qHTS, concentration-response curves come from the screen itself.
A short description of assay [2]: qHTS assay to test for compound auto fluorescence at 460 nm (blue) in HEK293 cell free culture (AID 720681). Note: potency is the fitted concentration of half-maximal effect. The gist of the method:
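Compounds were added to cell-free DMEM with 10% FBS and fluorescence read directly. The blue channel used 405 nm excitation and 460 nm emission, with triamterene as the reference fluorophore.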

Assay [3] can be described thus: qHTS assay to test for compound auto fluorescence at 535 nm (green) in HEK293 cell free culture (AID 720682). The gist of the method: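 Cell-free medium (DMEM, 10% FBS) receives compound or DMSO by pintool. Plate read directly at Ex 485/Em 535 nm. Signal converted to fluorescein equivalency.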
Assay [4] can be described thus: qHTS assay to test for compound auto fluorescence at 590 nm (red) in HEK293 cell free culture (AID 720683). The method in brief: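 Cell-free wells of DMEM with 10% FBS received compound, and intrinsic fluorescence was read at excitation/emission 540/590 nm. Values expressed as equivalence to Rose Bengal sodium.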
Assay [5] is described as follows: qHTS assay to test for compound auto fluorescence at 460 nm (blue) in HepG2 cell free culture (AID 720685). The gist of the method:
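Cell-free plates of MEM plus 10% FBS received 23 nL compound or DMSO vehicle; blue-channel (405/460 nm) intensity scored against triamterene as reference fluorophore.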

Assay [6] can be described thus: qHTS assay to test for compound auto fluorescence at 535 nm (green) in HepG2 cell free culture (AID 720686).
Assay [7] in a line: qHTS assay to test for compound auto fluorescence at 460 nm (blue) in HepG2 cells (AID 720687). Note: potency is the fitted concentration of half-maximal effect. The method in brief:
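HepG2 cells in MEM with 10% FBS, attached overnight at 37 C, were exposed to compound or DMSO for 1 hr at 37 C, 5% CO2. Blue fluorescence was read at 405/460 nm, with triamterene as reference fluorophore.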

The target of assay [8] is Glucocorticoid receptor (Homo sapiens) (UniProt P04150). In words: qHTS assay to identify small molecule agonists of the glucocorticoid receptor (GR) signaling pathway (AID 720691; active = well fitted activation curve with a large enough effect in the signal ratio in the repeat runs, not every such curve was filed as active; the % refers to the signal ratio). The method in brief: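 Compounds in DMSO, alongside positive controls, were added to GR-bla HeLa reporter cells and incubated 18 h at 37 C; GRE-driven beta-lactamase was detected by fluorescence after 2 h with FRET substrate at room temperature.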
Glucocorticoid receptor (Homo sapiens), sequence (P04150 whole entry, looked up): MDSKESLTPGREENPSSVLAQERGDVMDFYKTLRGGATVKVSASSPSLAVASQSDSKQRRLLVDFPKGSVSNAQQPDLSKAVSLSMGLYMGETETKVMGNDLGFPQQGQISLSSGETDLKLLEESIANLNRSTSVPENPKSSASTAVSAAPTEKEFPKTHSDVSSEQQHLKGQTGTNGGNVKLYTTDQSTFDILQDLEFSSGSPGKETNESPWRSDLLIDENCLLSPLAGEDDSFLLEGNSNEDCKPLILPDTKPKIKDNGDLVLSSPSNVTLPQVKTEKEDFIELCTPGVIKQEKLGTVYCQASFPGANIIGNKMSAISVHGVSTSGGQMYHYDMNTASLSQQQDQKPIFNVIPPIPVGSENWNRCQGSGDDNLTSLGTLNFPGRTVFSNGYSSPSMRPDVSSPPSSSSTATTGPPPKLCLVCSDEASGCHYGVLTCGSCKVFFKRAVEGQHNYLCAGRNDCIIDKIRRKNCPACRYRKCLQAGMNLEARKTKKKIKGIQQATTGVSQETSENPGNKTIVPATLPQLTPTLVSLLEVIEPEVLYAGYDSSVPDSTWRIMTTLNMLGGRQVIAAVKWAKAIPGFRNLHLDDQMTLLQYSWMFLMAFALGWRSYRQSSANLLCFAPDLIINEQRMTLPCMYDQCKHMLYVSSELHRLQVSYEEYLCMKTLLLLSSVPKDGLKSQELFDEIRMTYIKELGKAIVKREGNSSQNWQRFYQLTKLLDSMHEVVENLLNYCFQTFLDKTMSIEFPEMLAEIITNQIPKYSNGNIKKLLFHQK

For assay [9] the target is unchanged. The assay can be described thus: qHTS assay to identify small molecule antagonists of the glucocorticoid receptor (GR) signaling pathway (AID 720692; active = well fitted inhibition curve with a large enough effect in the signal ratio in the repeat runs, not every such curve was filed as active; the % refers to the signal ratio). The method in brief: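 In a 1536-well cell format, compounds were added 4 h after seeding GR-bla HeLa cells, together with dexamethasone at 5 nM final; reporter activity was measured by FRET-substrate fluorescence following 18 h at 37 C.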

A short description of assay [10]: qHTS assay to identify small molecule antagonists of the glucocorticoid receptor (GR) signaling pathway - cell viability counter screen (AID 720693). Note: nearly all actives have a fitted effect of over 55% in size.
A short description of assay [11]: qHTS assay for identifying genotoxic compounds that show differential cytotoxicity against isogenic chicken DT40 cell lines with known DNA damage response pathways - wild type cell line (AID 743012). Note: nearly all actives have a fitted effect of over 60% in size. Note: potency is the fitted concentration of half-maximal effect. The method in brief: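 Viability of DNA repair-proficient chicken DT40 cells was assessed by CellTiter-Glo luminescence following 40 h compound exposure at 37 C/5% CO2.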

The nature of assay [12]: qHTS assay for identifying genotoxic compounds that show differential cytotoxicity against isogenic chicken DT40 cell lines with known DNA damage response pathways - Rev3 mutant cell line (AID 743014). Note: nearly all actives have a fitted effect of over 55% in size. Note: potency is the fitted concentration of half-maximal effect.
Assay [13] in a line: qHTS assay for identifying genotoxic compounds that show differential cytotoxicity against isogenic chicken DT40 cell lines with known DNA damage response pathways - Rad54/Ku70 mutant cell line (AID 743015). Note: nearly all actives have a fitted effect of over 60% in size. Note: potency is the fitted concentration of half-maximal effect.
Assay [14] can be described thus: qHTS assay to identify small molecule antagonists of the androgen receptor (AR) signaling pathway - cell viability counter screen (AID 743033; note: nearly all actives have a fitted effect of over 45% in size; note: potency is the fitted concentration of half-maximal effect).
Assay [15] is described as follows: qHTS assay to identify small molecule antagonists of the androgen receptor (AR) signaling pathway using the MDA cell line - cell viability counter screen (AID 743041; note: nearly all actives have a fitted effect of over 45% in size). The gist of the method: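 Compound exposure lasted 16 h at 37C in MDA-kb2 AR-luc cells stimulated with R1881. Protease-based CellTiter-Fluor reagent was applied for the final 30 min and fluorescence measured.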

Assay [16] is described as follows: qHTS assay to test for compound auto fluorescence at 590 nm (red) in HepG2 cell free culture (AID 720684). The gist of the method:
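Auto fluorescence equivalency versus Rose Bengal sodium, red channel Ex/Em 540/590 nm; compounds in cell-free MEM/10% FBS; DMSO vehicle control.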

Assay [17] addresses Androgen receptor (Homo sapiens) (UniProt P10275). In words: qHTS assay to identify small molecule antagonists of the androgen receptor (AR) signaling pathway (AID 743035; active = well fitted inhibition curve with a large enough effect in the signal ratio in the repeat runs, not every such curve was filed as active; the % refers to the signal ratio). The method in brief: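 Reporter HEK293 cells were exposed to compounds and R1881 overnight (16 h, 37C); beta-lactamase activity was then quantified by FRET fluorescence.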
Assay [18] has the same target. The assay can be described thus: qHTS assay to identify small molecule agonists of the androgen receptor (AR) signaling pathway (AID 743036; active = well fitted activation curve with a large enough effect in the signal ratio in the repeat runs, with a control signal flat, not every such curve was filed as active; the % refers to the signal ratio). The gist of the method:
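AR-bla HEK293 cells, 2,000/well; 4 h preincubation 37C/5% CO2; compound (DMSO) 16 h at 37C; LiveBLAzer B/G FRET substrate 2 h RT; fluorescence intensity read-out.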

Assay [19] shares this target. In words: qHTS assay to identify small molecule agonists of the androgen receptor (AR) signaling pathway using the MDA cell line (AID 743040; note: nearly all actives have a fitted effect of over 20% in size). The method in brief:
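Testing was done with the MDA-kb2 AR-luc line, a human breast carcinoma stably transfected with MMTV-luciferase containing AR and GR response elements. Cells were exposed 16 h at 37C before ONE-Glo luminescence detection.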

The target is the same in assay [20]. The assay can be described thus: qHTS assay to identify small molecule antagonists of the androgen receptor (AR) signaling pathway using the MDA cell line (AID 743042; note: nearly all actives have a fitted effect of over 55% in size). The method in brief: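 MDA-kb2 breast carcinoma cells carrying MMTV-luciferase (AR/GR responsive) were co-treated with compounds and the agonist R1881 for 16 h at 37C. Inhibition read as ONE-Glo luminescence; CellTiter-Fluor fluorescence measured in parallel for cytotoxicity.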

Several values for one entry are separate records, joined by “and”; a condition that tells them apart may be missing. Equal values may be shown once. Records with an inconclusive call do not appear. Activity calls are given as the source filed them. Unless noted, calls come from the whole dose curve; as a rule, active = well fitted curve in the direction sought with a large enough effect in the repeat runs; inconclusive = weak or mixed curves; inactive = no such curve, though single readings can be large; an effect the other way counts as inactive or inconclusive.
Tags give direction and shape of the fitted curve or compound fluorescence and quenching.

Androgen receptor (Homo sapiens), sequence (P10275 whole entry, looked up): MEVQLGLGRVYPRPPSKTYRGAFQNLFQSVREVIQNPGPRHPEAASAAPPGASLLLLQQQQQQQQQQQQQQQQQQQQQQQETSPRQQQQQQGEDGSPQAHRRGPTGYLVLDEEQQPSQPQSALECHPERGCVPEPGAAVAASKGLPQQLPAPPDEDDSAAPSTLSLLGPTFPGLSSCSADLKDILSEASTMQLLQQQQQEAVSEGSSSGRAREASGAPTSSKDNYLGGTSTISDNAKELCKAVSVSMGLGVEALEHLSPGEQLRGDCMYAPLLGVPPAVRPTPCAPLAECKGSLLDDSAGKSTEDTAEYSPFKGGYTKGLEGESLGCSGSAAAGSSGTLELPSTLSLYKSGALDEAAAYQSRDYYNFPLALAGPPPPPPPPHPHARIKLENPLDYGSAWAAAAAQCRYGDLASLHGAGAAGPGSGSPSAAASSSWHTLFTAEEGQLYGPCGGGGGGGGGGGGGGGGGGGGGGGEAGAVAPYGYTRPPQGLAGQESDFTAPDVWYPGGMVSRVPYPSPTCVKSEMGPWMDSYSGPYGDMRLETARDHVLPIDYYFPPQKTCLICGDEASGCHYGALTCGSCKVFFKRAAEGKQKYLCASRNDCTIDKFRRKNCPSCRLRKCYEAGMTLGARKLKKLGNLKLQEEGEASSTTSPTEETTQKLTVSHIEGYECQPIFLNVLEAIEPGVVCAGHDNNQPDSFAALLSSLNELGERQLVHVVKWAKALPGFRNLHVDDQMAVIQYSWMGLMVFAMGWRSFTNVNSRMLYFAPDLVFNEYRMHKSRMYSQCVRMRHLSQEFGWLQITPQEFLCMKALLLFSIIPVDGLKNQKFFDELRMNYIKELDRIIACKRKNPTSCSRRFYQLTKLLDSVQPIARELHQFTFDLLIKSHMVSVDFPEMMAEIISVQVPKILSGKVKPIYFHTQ

As to `NC(CO)(CO)CO`, the Potency result in assay [1], in assay [2], in assay [3], in [4], in [5] and in [6] was “inactive” throughout. The Potency result in [7], in [8], in assay [9], in [10], in assay [11] and in [12] was “inactive” each time. Further, the Potency result in assay [13], in assay [14] and in [15] was “inactive” each time.

Regarding `CN1CCc2cccc3c2[C@H]1Cc1ccc(O)c(O)c1-3`, the Potency entry in [1], in assay [2], in [3], in assay [4], in assay [5] and in [6] was “inactive” throughout. The Potency result in assay [7], in assay [8], in assay [9], in [10] and in assay [15] was “inactive” in each case. The Potency was 9.44 µM (active) and 15.5 µM (active) and 12.8 µM (active) in assay [11]; 11.9 µM (active) and 6.93 µM (active) and 9.09 µM (active) in assay [12]; 16.8 µM (active) and 12.3 µM (active) and 8.1 µM (active) in assay [13]; 55.5 µM (active) in [14].

As for `CCCCC1(COC(=O)CCC(=O)O)C(=O)N(c2ccccc2)N(c2ccccc2)C1=O`, the Potency entry in assay [1], in assay [2], in [3], in [4], in assay [16] and in [6] was “inactive” throughout. Besides, the Potency result in assay [7], in assay [10], in [11], in assay [12], in assay [13] and in assay [14] was “inactive” each time. Further, the Potency entry in assay [17], in assay [15] and in assay [20] was “inactive” each time. The compound was classed as inactive in [18] and in [19].

Regarding `CN(C)CCOC(c1ccccc1)c1ccccc1`, the Potency result in assay [1], in assay [2], in [3], in [4], in assay [16] and in assay [6] was “inactive” in each case. Besides, the Potency entry in assay [7], in assay [8], in assay [9], in [10], in [14] and in assay [17] was “inactive” each time. Further, the Potency entry in [15] is “inactive”. Further, the result in [18] and in [19] was inactive.

On to `CC/C(=C(\c1ccccc1)c1ccc(OCCN(C)C)cc1)c1ccccc1`, for which the Potency entry in [1], in assay [2], in [3], in [4], in assay [16] and in assay [6] was “inactive” in each case. Besides, the Potency result in assay [7] was “inactive”. In assay [14], the Potency was 13.9 µM (active) and 15.5 µM (active) and 11.1 µM (active).

`Cc1ccc(S(=O)(=O)O)cc1`: the Potency entry in [1], in [2], in [3], in assay [4], in assay [16] and in [6] was “inactive” each time. In addition, the Potency entry in assay [7], in [10], in assay [11], in assay [12], in assay [13] and in assay [14] was “inactive” throughout. Further, the Potency result in assay [15] is “inactive”.

In the case of `Cc1cc(=O)oc2cc(O)ccc12`, the Potency entry in assay [1], in [3], in [4], in [16], in assay [6] and in [10] was “inactive” each time. Further, the Potency entry in [11], in [12], in assay [13], in [14] and in [15] was “inactive” in each case. For the same compound, the Potency was 10 µM (active) and 39.8 µM (active) and 35.5 µM (active) in assay [2]; 10 µM [fluorescent] (active) and 39.8 µM [fluorescent] (active) in assay [7].

These data come from PubChem BioAssay (Tox21).
